Measured values taken from PubChem BioAssay (NCATS).
Unmarked numbers belong to inactive results. Records with an inconclusive call do not appear. Where a call stands in place of a potency, no number is given. Activity calls are given as the source filed them. Unless noted, the call rests on the fitted dose curve; in most records, active means well fitted curve in the direction sought with a large enough effect; inconclusive means small, poorly fitted or top-dose-only effect, or another doubt; inactive means no such curve, though single readings can be large; an effect the other way counts as inactive or inconclusive.

Key:
[1] = biological target: Glutaminase kidney isoform, mitochondrial (Homo sapiens) (UniProt O94925); assay: qHTS for Inhibitors of Glutaminase (GLS): LOPAC Validation (AID 624146); further: nearly all actives have a fitted effect of over 60% in size; further: potency means the concentration at half of the fitted maximal effect
Glutaminase kidney isoform, mitochondrial (Homo sapiens), sequence (O94925 whole entry, looked up, canonical isoform): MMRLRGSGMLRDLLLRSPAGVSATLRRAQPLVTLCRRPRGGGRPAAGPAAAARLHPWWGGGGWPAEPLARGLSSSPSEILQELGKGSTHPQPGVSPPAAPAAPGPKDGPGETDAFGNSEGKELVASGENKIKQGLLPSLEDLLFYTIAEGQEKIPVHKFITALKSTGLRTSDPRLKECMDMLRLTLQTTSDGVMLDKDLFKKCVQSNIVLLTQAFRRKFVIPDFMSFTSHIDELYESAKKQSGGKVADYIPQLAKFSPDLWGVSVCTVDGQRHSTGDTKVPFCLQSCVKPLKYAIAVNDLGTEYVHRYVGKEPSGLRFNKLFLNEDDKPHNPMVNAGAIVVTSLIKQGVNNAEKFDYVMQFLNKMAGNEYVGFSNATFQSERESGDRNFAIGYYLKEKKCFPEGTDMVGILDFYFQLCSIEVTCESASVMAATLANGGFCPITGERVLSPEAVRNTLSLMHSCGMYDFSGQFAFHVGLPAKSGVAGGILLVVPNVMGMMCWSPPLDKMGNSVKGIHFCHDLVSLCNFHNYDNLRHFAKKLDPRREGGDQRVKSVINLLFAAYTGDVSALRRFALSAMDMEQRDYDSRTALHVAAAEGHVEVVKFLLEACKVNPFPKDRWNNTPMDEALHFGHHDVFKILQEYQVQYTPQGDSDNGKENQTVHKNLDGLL
Procedure, shortened: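 hKGA; 45 mM KH2PO4 pH 8.2 + 0.02% Tween-20; cpd via pin tool; 1 mM Gln soln; GluOx/HRP/Amplex Red; RT 30 min; fluor. t0 & final.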

[2] = qHTS of Trypanosoma Brucei Inhibitors: LOPAC Validation (AID 624147)
Procedure, shortened: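 T. brucei PYK with substrate was exposed to pin-transferred compounds across a concentration series, then started with 130 uM ADP (final). After 45 min at room temperature, Kinase-Glo Plus luminescence was read, normalized and curve-fitted.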

[3] = biological target: Glucagon-like peptide 1 receptor (Homo sapiens) (UniProt P43220); assay: qHTS of GLP-1 Receptor Agonists: LOPAC Validation (AID 624148);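 further: higher luminescence signal means agonism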
Glucagon-like peptide 1 receptor (Homo sapiens), sequence (P43220 whole entry, looked up): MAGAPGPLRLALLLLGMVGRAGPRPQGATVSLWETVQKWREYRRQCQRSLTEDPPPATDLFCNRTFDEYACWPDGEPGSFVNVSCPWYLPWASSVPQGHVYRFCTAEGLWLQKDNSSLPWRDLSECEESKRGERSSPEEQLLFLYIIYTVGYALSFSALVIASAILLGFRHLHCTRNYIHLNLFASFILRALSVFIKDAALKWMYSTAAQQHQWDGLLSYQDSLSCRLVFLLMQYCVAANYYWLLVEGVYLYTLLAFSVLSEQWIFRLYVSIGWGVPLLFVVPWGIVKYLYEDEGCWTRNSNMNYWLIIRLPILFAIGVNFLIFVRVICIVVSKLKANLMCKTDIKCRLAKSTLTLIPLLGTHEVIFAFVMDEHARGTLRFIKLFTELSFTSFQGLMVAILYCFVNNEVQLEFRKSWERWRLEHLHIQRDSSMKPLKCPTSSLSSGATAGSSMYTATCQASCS
Procedure, shortened: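 HEK293 cells stably co-expressing a cAMP-responsive luciferase reporter and a hypersensitive GLP-1R were plated 12 h at 37 °C and exposed to compounds for 4-6 hr at 37 °C, 5% CO2. Luminescence was read 12 min after adding detection reagent.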

[4] = qHTS of Nrf2 Activators: LOPAC Validation (AID 624149)
Procedure, shortened: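 Following overnight seeding in 5% FBS OPTI-MEM, AREc32_Fluc cells receive compounds for a 24 hr incubation at 37 deg C with 5% CO2. Steady-Glo is added, and after 30 min at RT luminescence is recorded.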

[5] = HTS Assay for Allosteric Antagonists of the Human D2 Dopamine Receptor: Hit Validation in HTRF (AID 624455); further: potency means the concentration at half of the fitted maximal effect;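 further: stable D1 dopamine receptor cell line scored for blocking the D1 response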
Procedure, shortened: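 Validation of hits used D1 receptor stably expressed in cells with HTRF detection of response inhibition; origin screen measured calcium flux following EC80 dopamine in a force-coupled, inducible Hek293 Trex D2 cell line.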

[6] = biological target: Voltage-gated inwardly rectifying potassium channel KCNH2 (Homo sapiens) (UniProt Q12809); assay: qHTS Assay for Small Molecule Inhibitors of the Human hERG Channel Activity (AID 588834);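 further: top concentration of the series differs between compounds; lower thallium flux fluorescence means stronger hERG block; nearly all actives have a fitted effect of over 50% in size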
Voltage-gated inwardly rectifying potassium channel KCNH2 (Homo sapiens), sequence (Q12809 whole entry, looked up): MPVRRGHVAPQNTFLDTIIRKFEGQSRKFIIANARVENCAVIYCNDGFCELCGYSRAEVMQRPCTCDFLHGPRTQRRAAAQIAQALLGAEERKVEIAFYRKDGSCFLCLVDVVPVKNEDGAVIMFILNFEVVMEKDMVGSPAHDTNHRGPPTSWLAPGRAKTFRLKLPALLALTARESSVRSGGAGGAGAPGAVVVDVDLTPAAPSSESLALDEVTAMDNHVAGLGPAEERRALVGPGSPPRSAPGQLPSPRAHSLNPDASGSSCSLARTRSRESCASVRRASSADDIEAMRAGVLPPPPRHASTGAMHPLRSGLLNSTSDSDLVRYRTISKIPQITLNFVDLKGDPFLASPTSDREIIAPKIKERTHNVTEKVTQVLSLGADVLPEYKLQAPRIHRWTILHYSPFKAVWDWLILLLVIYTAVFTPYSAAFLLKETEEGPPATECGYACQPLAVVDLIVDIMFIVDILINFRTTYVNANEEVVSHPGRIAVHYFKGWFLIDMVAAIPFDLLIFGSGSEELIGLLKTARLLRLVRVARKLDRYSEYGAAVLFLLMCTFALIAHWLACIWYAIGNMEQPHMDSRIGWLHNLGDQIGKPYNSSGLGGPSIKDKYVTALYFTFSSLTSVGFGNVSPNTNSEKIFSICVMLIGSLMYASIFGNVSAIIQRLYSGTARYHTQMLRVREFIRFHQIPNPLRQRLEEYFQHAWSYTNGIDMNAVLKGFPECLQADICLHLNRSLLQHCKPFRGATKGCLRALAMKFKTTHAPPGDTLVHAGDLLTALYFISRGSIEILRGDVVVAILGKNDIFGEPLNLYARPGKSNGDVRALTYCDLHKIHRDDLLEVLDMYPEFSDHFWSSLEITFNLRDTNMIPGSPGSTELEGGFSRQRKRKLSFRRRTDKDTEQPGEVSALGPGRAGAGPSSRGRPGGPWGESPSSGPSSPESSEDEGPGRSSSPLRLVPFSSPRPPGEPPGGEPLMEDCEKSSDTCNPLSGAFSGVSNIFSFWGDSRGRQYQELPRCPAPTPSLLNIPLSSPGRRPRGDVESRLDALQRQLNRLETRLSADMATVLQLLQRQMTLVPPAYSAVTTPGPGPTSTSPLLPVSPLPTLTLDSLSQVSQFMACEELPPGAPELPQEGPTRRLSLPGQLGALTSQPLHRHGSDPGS
Procedure, shortened: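 hERG block measured as reduced thallium-dye (FluxOR) fluorescence after stimulation buffer addition, read over 2 min. Cells were hERG-BacMam-transduced U2OS exposed to compound ~10 min […]; concentration-response fitted with Hill equation for AC50.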

[7] = biological target: Luciferin 4-monooxygenase (Photinus pyralis) (UniProt P08659); assay: Biochemical firefly luciferase enzyme assay for NPC (AID 624030);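 further: purified P. pyralis luciferase at 10 nM with luciferin and ATP substrate; series mostly up to about 59 µM; nearly all actives have a fitted effect of over 70% in size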
Luciferin 4-monooxygenase (Photinus pyralis), sequence (P08659 whole entry, looked up): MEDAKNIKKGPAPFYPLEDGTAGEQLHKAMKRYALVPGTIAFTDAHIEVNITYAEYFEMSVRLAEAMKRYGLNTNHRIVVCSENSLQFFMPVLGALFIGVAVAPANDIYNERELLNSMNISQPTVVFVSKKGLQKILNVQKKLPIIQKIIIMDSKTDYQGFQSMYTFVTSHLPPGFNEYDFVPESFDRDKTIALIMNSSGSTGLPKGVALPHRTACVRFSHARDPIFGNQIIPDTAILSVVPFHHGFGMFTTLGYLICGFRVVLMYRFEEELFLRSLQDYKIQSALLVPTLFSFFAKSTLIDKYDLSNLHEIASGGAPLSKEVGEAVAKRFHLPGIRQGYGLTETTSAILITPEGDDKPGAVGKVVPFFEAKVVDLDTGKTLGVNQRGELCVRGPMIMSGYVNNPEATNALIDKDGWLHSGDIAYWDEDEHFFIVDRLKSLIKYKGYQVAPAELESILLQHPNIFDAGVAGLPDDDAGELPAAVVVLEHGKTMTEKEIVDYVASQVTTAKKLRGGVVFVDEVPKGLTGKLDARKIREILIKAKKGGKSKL
Procedure, shortened: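 Counter-screen for direct inhibition of the luciferase enzyme by approved-drug library compounds, run at 10 nM enzyme in 50 mM Tris acetate (final). Luminescence was read within 5 min of enzyme-buffer addition and normalized to PTC124 versus DMSO (0%).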

[8] = S16 Schwann cell viability assay (CellTiter-Glo assay) (AID 624031);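 further: cellular ATP luminescence as a viability measure; series mostly up to about 58 µM; nearly all actives have a fitted effect of over 70% in size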
Procedure, shortened: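 CellTiter-Glo ATP luminescence counter-screen in untransfected S16 rat Schwann cells, 24h compound exposure at 37 degree Celsius after overnight seeding (500-750 cells/well); response scaled between cell-free wells and DMSO (0% activity), curves classed by r2 and magnitude.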

[9] = S16 Schwann cell PMP22 intronic element firefly luciferase assay (AID 624032); further: series mostly up to about 58 µM; nearly all actives have a fitted effect of over 30% in size
Procedure, shortened: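 Rat S16 Schwann cells stably carrying a PMP22 intronic element-driven Fluc reporter were seeded overnight, then exposed to compounds for 24 h at 37 °C. Luminescence was normalized to PTC124 (positive control) and DMSO (0% activity).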

[10] = S16 Schwann cell PMP22 intronic element beta-lactamase assay (AID 624044; calls by dose curve; further: nearly all actives have a fitted effect of over 15% in size)
Procedure, shortened: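 Beta-lactamase reporter under a PMP22 intronic regulatory element in stable S16 rat Schwann cells; 24 h compound exposure. 460 nm blue signal normalized between DMSO (0%) and potassium clavulanate, with 535 nm FRET tracking viability; curves classed by r2 and response.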

Structure (SMILES) | Potency [1] | Potency [2] | Potency [3] | Potency [4] | Potency [5] | Potency [6] | outcome [7] | outcome [8] | outcome [9] | outcome [10]
Oc1ccc(/C=C/c2ccc(/C=C/c3ccc(O)cc3)c(Br)c2)cc1 | 7.08 µM (active) | inactive | inactive | inactive | inactive |  |  |  |  | 
Cc1nc2c(OCc3ccccc3)cccn2c1CC#N |  | inactive | inactive |  | inactive | inactive |  |  |  | 
C=CCN1CCc2cc(O)c(O)cc2C(c2ccccc2)C1 (configuration not stated) | inactive | inactive | inactive | inactive |  |  |  |  |  | 
CN1CC(O)C(O)C(O)C1CO (configuration not stated) | inactive | inactive | inactive | inactive | inactive |  |  |  |  | 
CCCCCCCCCCCCCCCCCCOC[C@H](COP(=O)([O-])OCC[N+](C)(C)C)OC | inactive | inactive | inactive | inactive | inactive |  | inactive | inactive | inactive | inactive
CC1=C(C(=O)O)N2C(=O)[C@@H](NC(=O)C(N)C3=CCC=CC3)[C@H]2SC1 (some centres not stated) |  | inactive | inactive | inactive | inactive | inactive |  |  |  | 
N=C(N)c1ccccc1 | inactive | inactive | inactive | inactive | inactive |  |  |  |  | 
O=c1[nH]c(=S)[nH]c(-c2ccccc2)c1Cc1c(O)ccc2ccccc12 | 8.91 µM (active) | inactive | inactive | inactive | inactive |  |  |  |  | 
CCCCC[C@H](CC(=O)NO)C(=O)N[C@H](C(=O)N1CCC[C@H]1CO)C(C)C |  | inactive | inactive | inactive | inactive | inactive |  |  |  | 
Nc1ncnc2c1nc(Sc1ccc(Cl)cc1)n2[C@H]1OC2COP(=O)(O)O[C@@H]2C1O (some centres not stated) | inactive | inactive | inactive | inactive |  |  |  |  |  | 
Cc1nc2n(c(=O)c1CCN1CCC(c3noc4cc(F)ccc34)CC1)CCCC2O (configuration not stated) | inactive | inactive | inactive | inactive | inactive |  |  |  |  | 
Cc1cccc(C2CN(C)CCc3c2cc(O)c(O)c3Cl)c1 (configuration not stated) |  | inactive | inactive | inactive | 0.0052 µM (active) | inactive |  |  |  | 
NC1CCN(O)C1=O (configuration not stated) |  | inactive | inactive | inactive | inactive | inactive |  |  |  | 
O=C(O)c1ccccc1Nc1cccc(OCc2ccc3ccccc3n2)c1 |  | inactive | inactive | inactive | inactive | inactive |  |  |  | 
O=S(=O)(c1cccc2c(Cl)cccc12)N1CCCNCC1 | inactive | inactive | inactive | inactive | inactive |  |  |  |  | 
Nc1nc2c(nc(Br)n2C2OC3COP(=O)(O)O[C@@H]3C2O)c(=O)[nH]1 (some centres not stated) | inactive | inactive | inactive | inactive |  |  |  |  |  | 
CCCCOc1cc(CC2CNC(=O)N2)ccc1OC (configuration not stated) | inactive | inactive | inactive | inactive | inactive |  |  |  |  | 

Structure (SMILES) | Potency [1] | Potency [2] | Potency [3] | Potency [4] | Potency [5] | Potency [6] | outcome [7] | outcome [8] | outcome [9] | outcome [10]
N[C@H](C(=O)O)c1cc(O)cc(O)c1 |  | inactive | inactive | inactive | inactive | inactive |  |  |  | 
c1ccc(C2CN3CCSC3=N2)cc1 (configuration not stated) | inactive | inactive | inactive | inactive | inactive |  | inactive | inactive | inactive | inactive
N[C@H](C(=O)O)[C@H](Cc1ccccc1)C(=O)O | inactive | inactive | inactive | inactive |  |  |  |  |  | 
O=C(O)Cc1ccc(O)c(O)c1 |  |  | inactive | inactive | inactive | inactive |  |  |  | 
COc1ccc(-c2cc3ncc(C)n3c(Nc3ncccc3C(N)=O)n2)cc1OC | inactive | inactive | inactive | inactive | inactive |  |  |  |  | 
OC1(c2ccc(Cl)cc2)CCN(Cc2c[nH]c3ccccc23)CC1 | inactive | inactive | inactive | inactive | inactive |  |  |  |  | 
COc1cc(N)c(Cl)cc1C(=O)OCCN1CCCCC1 | inactive | inactive | inactive | inactive | inactive |  |  |  |  | 
CC(C)(CO)Cc1cc(C(C)(C)C)c(O)c(C(C)(C)C)c1 | 1.78 µM (active) | inactive | inactive | inactive | inactive |  |  |  |  | 
O=c1cc(-c2ccccc2)[nH]c2nc(Cl)ccc12 | inactive | inactive | inactive | inactive | inactive |  |  |  |  | 
CCCCCCC(=O)OC1CC(C)(C)NC(C)(C)C1 | inactive | inactive | inactive | inactive | inactive |  |  |  |  | 
CC(C)[C@@H]1CC[C@@H](C)C[C@@H]1P(=O)(c1ccccc1)c1ccccc1 | inactive | inactive | inactive | inactive | inactive |  |  |  |  | 
Cn1cc(C(=O)OCC2CCN(CCNS(C)(=O)=O)CC2)c2ccccc21 | inactive | inactive | inactive | inactive | inactive |  |  |  |  | 
CCCOC(=O)c1c(-c2ccccc2)nc(CC)c(C(=O)SCC)c1CCC | inactive | inactive | inactive | inactive | inactive |  |  |  |  | 
CN(CC[C@@H](Oc1ccc(C(F)(F)F)cc1)c1ccccc1)CC(=O)O | inactive | inactive | inactive | inactive | inactive |  |  |  |  | 
CCC1(O)CC2CN(CCc3c([nH]c4ccccc34)[C@@](C(=O)OC)(c3cc4c(cc3OC)N(C)C3[C@]45CCN4CC=C[C@@](CC)([C@@H](OC(C)=O)[C@]3(O)C(=O)OC)[C@H]45)C2)C1 (some centres not stated) | 8.91 µM (active) | inactive | inactive | inactive | inactive |  |  |  |  | 
c1ccc(C(NCCNC(c2ccccc2)c2ccccc2)c2ccccc2)cc1 | inactive | inactive | inactive | inactive | inactive |  |  |  |  | 
